KDM5B inhibitor: blocks human KDM5B histone demethylase activity; Q9UGL1; KDM5B demethylase, FDH-coupled NADH fluorescence (FDH is formaldehyde dehydrogenase); Potency, µM (highest dose often 57.7 µM), usual class: inhibitors; 2.6% of 220,000 active; AID 1347165; active = well fitted inhibition curve with a large enough effect; note: 0% is about no effect; nearly all actives have a fitted effect of over 70% in size
Target sequence (Q9UGL1 whole entry, looked up): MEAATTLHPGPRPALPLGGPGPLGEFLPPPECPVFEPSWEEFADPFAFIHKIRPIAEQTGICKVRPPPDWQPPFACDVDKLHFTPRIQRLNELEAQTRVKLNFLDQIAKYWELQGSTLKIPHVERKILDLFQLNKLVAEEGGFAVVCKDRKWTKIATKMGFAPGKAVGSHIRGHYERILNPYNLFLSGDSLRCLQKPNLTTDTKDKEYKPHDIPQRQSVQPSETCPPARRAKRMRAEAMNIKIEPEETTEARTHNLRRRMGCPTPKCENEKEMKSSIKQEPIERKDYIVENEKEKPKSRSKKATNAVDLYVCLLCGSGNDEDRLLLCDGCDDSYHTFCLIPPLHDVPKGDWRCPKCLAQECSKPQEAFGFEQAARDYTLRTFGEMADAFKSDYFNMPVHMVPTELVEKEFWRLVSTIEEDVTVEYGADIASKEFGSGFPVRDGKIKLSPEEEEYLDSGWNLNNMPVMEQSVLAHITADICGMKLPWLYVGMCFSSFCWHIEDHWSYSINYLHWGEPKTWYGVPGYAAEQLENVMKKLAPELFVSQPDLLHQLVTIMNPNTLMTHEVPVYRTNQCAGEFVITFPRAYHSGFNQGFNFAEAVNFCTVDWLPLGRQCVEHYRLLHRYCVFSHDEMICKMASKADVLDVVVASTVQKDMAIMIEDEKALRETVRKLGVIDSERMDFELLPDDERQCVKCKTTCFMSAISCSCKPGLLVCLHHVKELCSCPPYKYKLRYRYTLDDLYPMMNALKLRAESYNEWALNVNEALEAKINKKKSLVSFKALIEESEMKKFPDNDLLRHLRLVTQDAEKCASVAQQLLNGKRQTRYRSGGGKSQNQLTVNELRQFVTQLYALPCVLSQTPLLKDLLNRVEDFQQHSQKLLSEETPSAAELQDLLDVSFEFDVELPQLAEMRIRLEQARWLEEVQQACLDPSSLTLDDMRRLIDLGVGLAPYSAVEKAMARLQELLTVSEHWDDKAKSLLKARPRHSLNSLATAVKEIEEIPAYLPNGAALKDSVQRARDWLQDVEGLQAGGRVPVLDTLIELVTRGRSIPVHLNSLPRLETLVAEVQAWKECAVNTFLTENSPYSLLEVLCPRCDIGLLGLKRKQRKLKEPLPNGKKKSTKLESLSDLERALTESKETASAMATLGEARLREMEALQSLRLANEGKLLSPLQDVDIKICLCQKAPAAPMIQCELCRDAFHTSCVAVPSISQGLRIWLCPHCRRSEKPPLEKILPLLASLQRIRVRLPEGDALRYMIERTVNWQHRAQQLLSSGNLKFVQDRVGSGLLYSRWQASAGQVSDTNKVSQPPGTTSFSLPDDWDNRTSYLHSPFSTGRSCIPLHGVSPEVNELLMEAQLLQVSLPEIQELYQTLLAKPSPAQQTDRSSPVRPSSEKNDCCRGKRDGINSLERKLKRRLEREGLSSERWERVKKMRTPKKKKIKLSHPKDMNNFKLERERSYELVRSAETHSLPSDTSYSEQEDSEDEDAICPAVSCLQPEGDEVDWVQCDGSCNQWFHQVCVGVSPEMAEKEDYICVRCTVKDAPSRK
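Measured: NADH fluorescence change, 30 min, RT. System: KDM5BΔAP 200 nM final, H3K4me3 peptide, α-KG, Fe(II), ascorbate, NAD⁺ plus FDH, pH 7.5 HEPES. Compounds: titrated, 10 min pre-incubation with enzyme.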
* hit, by the source's call; i = inactive. Many of the other results were omitted from the sample, so hits are more common in it than they were. Potency is the fitted concentration of half-maximal effect.

SMILES	KDM5B inhibitor
CC(NC(=O)CC12CC3CC(CC(C3)C1)C2)c1ccccn1 (stereo not given)	i
Cc1ccccc1C(C)NC(=O)Cn1cnc(C#N)n1 (stereo not given)	i
COc1ccc(-c2cc(N3CCC(NC(=O)c4ccccc4)CC3)n[nH]2)cc1	i
CC1(C)CC(NC(=S)NCCc2ccccc2)CC(C)(CNC(=S)NCCc2ccccc2)C1 (stereo not given)	i
Cc1cccc(CS(=O)(=O)C(C)C(=O)N(C)Cc2cccc(F)c2)c1 (stereo not given)	i
N#Cc1c(-c2ccc(Cl)cc2Cl)csc1N	i
Cc1cc(F)ccc1S(=O)(=O)N(Cc1cnn(C)c1)C(C)C	i
O=C1/C(=C/c2ccccc2Cl)Cc2ccccc21	i
CCc1c(C)sc(NC(=O)c2cccc(Cl)c2)c1C#N	i
Cc1ccc(NC(=O)CC2Sc3ccc(C(F)(F)F)cc3NC2=O)cc1Cl (stereo not given)	i
CCOC(=O)CNC(=O)CSc1cn(CC(=O)N2CCCCC2)c2ccccc12	i
COCCNc1ncc(-c2ccccc2)c2c1OCC2	39.8µM*
CCOc1ccc(NC(=O)Cn2c(-c3cccc(Cl)c3)nc(C)c(CCO)c2=O)cc1	i
O=C(CCc1ccc(-c2ccccc2)o1)NC1CCS(=O)(=O)C1 (stereo not given)	i
Cc1oc(-c2cccs2)nc1CC(=O)Nc1ccccc1N1CCCC1	i
COc1cccc(NC(=O)CCC2CCN(S(=O)(=O)c3ccccc3)CC2)c1	28.2µM*
Cc1ccsc1C(=O)N1CCN(C(=O)c2nnn3c2COC(c2ccc(Cl)cc2)C3)CC1 (stereo not given)	i
O=C(Cc1c[nH]c2ncc(-c3ccccc3)cc12)Nc1ccc(N2CCOCC2)cc1	i
Fc1cccc(/C=N/Nc2ccc(C(F)(F)F)cn2)c1	i
COCC1CN(C)CC12CCN(Cc1cc(C)nn1C)CC2 (stereo not given)	i
CCOc1ccccc1C(=O)N1CCC(Oc2ncccc2C(=O)N2CCCCC2)C1 (stereo not given)	i
CONC(=O)c1sc2nc(C(C)(C)C)nc(C)c2c1C	i
CN(C)C[C@@H]1CN(c2ccncn2)C[C@H]1NC(=O)COc1ccccc1	i
CC(C)N1C(C(=O)Nc2ncccn2)=C(O)c2ccccc2S1(=O)=O	i
Cc1ccc(S(=O)(=O)N2CCN(C(=O)c3cn(C)c4ccccc34)CC2)cc1	i
SMILES	KDM5B inhibitor
COC(=O)CCCNC(=O)CN1CCCCCC1	i
CC(C(=O)Nc1ccc(C(F)(F)F)cc1)N(C)C (stereo not given)	i
Cc1cc2oc(C(=O)NCC(c3ccco3)N3CCOCC3)cc(=O)c2cc1Cl (stereo not given)	i
Cc1ccc(S(=O)(=O)N2CCN(CCNC(=O)c3cc(C)cc(C)c3)CC2)cc1	i
CN(C)CC(=O)Nc1ccc(OC2CCN(C)CC2)nc1	i
O=C1CC2(CCN(Cc3cccs3)CC2)Oc2cc(Cl)ccc21	i
CCCCNC(=S)NN=C1CCCCCC1	i
CCN(CC)C(=O)c1ccc2oc(CN3CCN(C(=O)Nc4ccc(C)c(F)c4)CC3)nc2c1	i
COc1cc2c(cc1OC)C(C[C@H]1CN(C(=O)Nc3cccc(C(C)=O)c3)CC[C@H]1CC(=O)O)=NCC2	28.2µM*
CCn1nc(C(=O)Nc2c(F)c(F)c(F)c(F)c2F)c2ccccc2c1=O	i
NC(=O)C1CCN(C(=O)/C=C/c2ccc(C(F)(F)F)cc2)CC1	i
O=c1c2cnc3ncnn3c2ccn1CCc1c[nH]c2ccc(Cl)cc12	i
COc1ccccc1-c1cc(C(=O)N2CCN(c3ncccn3)CC2)nc2c1cnn2C	i
O=C(Nc1ccc(-n2cccn2)c(F)c1)C1CCCN(C(=O)c2ccoc2)C1 (stereo not given)	i
S=C(NCc1ccc(Cl)cc1)NC1CC2CCC1C2 (stereo not given)	i
COCCN1C(=O)CS(=O)C12CCN(C(=O)c1ccc3cc[nH]c3c1)CC2 (stereo not given)	17.8µM*
COc1cccc(-c2nc(N3CCOCC3)cc3c2CN(C)C3=O)c1OC	39.8µM*
COc1ccccc1CN1CCc2nc(C(=O)Nc3ccc(Cl)cc3)oc2CC1	35.5µM*
Cc1cc(C(=O)C(C)Sc2nnnn2Cc2cccs2)c(C)n1Cc1ccco1 (stereo not given)	i
COc1cccc(Cc2nc3ccccc3nc2SCC(=O)N2CCc3ccccc32)c1	i
Cc1cccc(-n2nc(-c3c(C)nc4scc(CC(=O)N5CCOCC5)n4c3=O)cc2C)c1	28.2µM*
COc1ccc2c(c1)cc(C(=O)Nc1ccccc1Cl)n2C	i
O=C1C(O)=C(c2ccc(Cl)cc2)C(c2ccccc2F)N1Cc1ccccc1 (stereo not given)	i
COc1ccc(-c2cnc3n[nH]c(-c4ccc(OC)c(F)c4)c3n2)cn1	i
O=C(CSc1nnnn1Cc1ccccc1)Nc1ccc(CN2CCOCC2)cc1	i
SMILES	KDM5B inhibitor
COc1ccc(CN2CCCC3(CC(Cc4ccccc4)=NO3)C2)cc1 (stereo not given)	i
Cc1cccc(C)c1NC(=O)COC(=O)CC1Sc2ccccc2NC1=O (stereo not given)	i
CN1Cc2c(cc(N3CCOCC3)nc2-c2cccc(C(F)(F)F)c2)C1=O	i
Nc1cccc(-c2ccc(N3CCCCC3)nn2)c1	i
O=C1CC2(CCN([S+](=O)([O-])c3cccc(C(F)(F)F)c3)CC2)Oc2ccccc21	i
CC(C)C[C@@H]1N[C@H](C(=O)O)Cc2cn(CC3CC3)c3cccc1c23	31.6µM*
COc1ccc(C(=O)N[C@@H]2CCC[C@@H]2C(=O)NCCc2c[nH]c3ccc(OC)cc23)cc1	i
Cc1cn2nc(C(=O)Nc3ccc(C(=O)NCCc4cccs4)cc3)cc2c(=O)[nH]1	25.1µM*
COc1ccc(-c2nc(-c3nnn4c3COC(c3ccc(Cl)cc3)C4)no2)cc1 (stereo not given)	i
O=C(NC[C@H]1O[C@@H](CC(=O)N2CCN(c3ccccn3)CC2)[C@H](O)[C@@H]1O)NC1CCCCC1	25.1µM*
Cc1cc2c(-c3ccccc3O)nc(-c3c(C)noc3C)cc2[nH]1	35.5µM*
Cc1cc(C)c2c(=O)n(CC(=O)Nc3ccccc3)c(=O)n(-c3ccccc3)c2n1	i
COc1ccc(-c2[nH]nc3ncc(C(=O)N(C)Cc4ccccc4)nc23)c(C)c1	i
Fc1ccc(CNCc2ccc(-c3ccccc3)o2)cc1	i
COCCNC(=O)Cc1csc2nc(C)c(-c3cc(C)n(-c4ccccc4F)n3)c(=O)n12	28.2µM*
Cc1nc2cc(F)ccc2cc1C(=O)NC1CCC(C)CC1 (stereo not given)	i
Fc1ccccc1-c1nnc(SCc2cccc(F)c2F)n1C1CC1	i
CN1Cc2cccn2CC1CNC(=O)c1ccnn1C (stereo not given)	22.4µM*
CCN(CC)c1ccc(C(=O)NCc2nnc3ccc(-c4ccc(C)cc4)nn23)cc1	i

Compound activity as filed in PubChem BioAssay.
